DUX4 inh = blocks DUX4-driven transcriptional activation | 293T-iDUX4 ZSCAN4-Gaussia luciferase reporter, 24 h; hits give low values | activity change, negative = inhibition, % (concentration not given with the values) | hit rate 0.8% among 37,000;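 active means mean inhibition of at least 10% in the main channel, exceeding the control channel by a set limit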;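 further: 0% = median of neutral control wells and -100% = median of positive control wells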
* = called active by the depositor; ! = not confirmed by another sample. Many of the other results were omitted from the sample, so hits are more common in it than they were.

SMILES	DUX4 inh
COc1ccc2c3c([nH]c2c1)[C@@H](CO)N(C(=O)c1ccncc1)CC31CCN(C(=O)NC(C)C)CC1	16
C[C@@H]1CN([C@@H](C)CO)C(=O)c2c(c3ccccc3n2C)-c2ccccc2CO[C@@H]1CN(C)C(=O)c1ccncc1	1
C[C@H](CO)N1C[C@H](C)[C@@H](CN(C)Cc2ccc(C(=O)Nc3ccccc3N)cc2)OCc2cnnn2CCCC1=O	-20*
O=C([C@@H]1[C@@H](CO)[C@@H]2Cn3c(ccc(-c4ccncc4)c3=O)[C@@H]2N1CCC(F)(F)F)N1CCCCC1	-1
C[C@H](CO)N1C[C@H](C)[C@H](CN(C)Cc2ccc(O)cc2)OCc2ccccc2-c2c(n(C)c3ccccc23)C1=O	-2
COc1ccc2c3c(n(C)c2c1)[C@H](CO)N(C)CC31CN(C(=O)NC(C)C)C1	5
CN(C)C(=O)c1ccc(-c2ccc([C@@H]3[C@@H](CO)N4CCCCN(CCC(F)(F)F)C[C@H]34)cc2)cc1	7
CN1C(=O)c2cc(NC(=O)Cc3ccccc3)ccc2OC[C@@H]2O[C@H](CC(=O)O)CC[C@H]21	-1
COc1cccc(S(=O)(=O)N2CCCCN3[C@@H](CO)[C@@H](c4ccc(C#CCC(C)C)cc4)[C@@H]3C2)c1	-30*
C[C@@H]1CN([C@H](C)CO)C(=O)c2ccccc2-c2ccccc2CO[C@@H]1CN(C)C(=O)C1CC1	-3
CC(=O)N1C[C@@H]2N[C@H](C1)C2c1ccc(-c2ccccc2)cc1 (some centres undefined)	1
Cc1cccc(S(=O)(=O)N2CCCCN3[C@H](CO)[C@H](c4ccc(-c5ccncc5)cc4)[C@H]3C2)c1	-7
COc1ccc(C#Cc2ccc([C@H]3[C@H]4CN(Cc5ccccc5F)CCCCN4[C@H]3CO)cc2)cc1	-21*
CC(C)NC(=O)N(C)C[C@@H]1Oc2ccc(NC(=O)c3ccncc3)cc2C(=O)N([C@@H](C)CO)C[C@H]1C	3
O=C(NC1CCC1)[C@@H]1[C@@H](CO)[C@@H]2Cn3c(ccc(-c4ccncc4)c3=O)[C@@H]2N1CCc1ccccc1	2
CCC(=O)N1CC(=O)N2[C@H](CO)[C@@H](c3ccc(C#CCC(C)C)cc3)[C@@H]2C1	0
C[C@@H]1CCCCO[C@H](CN(C)Cc2ccc(C(=O)Nc3ccccc3N)cc2)[C@H](C)CN([C@@H](C)CO)C(=O)c2cc(N(C)C)ccc2O1	-1
COc1ccc(C#Cc2ccc([C@@H]3[C@H](CO)N4CCCCN(Cc5ccncc5)C[C@@H]34)cc2)cc1	0
CC(C)CC#Cc1ccc([C@@H]2[C@H](CO)N3CCCCN(S(=O)(=O)Cc4ccccc4)C[C@@H]23)cc1	2
C(=C\c1ccc(C2[C@@H]3CN(Cc4ccccn4)C[C@H]2N3)cc1)/c1ccccc1 (some centres undefined)	-32*
CC(C)CC#Cc1ccc([C@H]2[C@H](CO)N3C(=O)CN(C(=O)c4cccc(F)c4)C[C@@H]23)cc1	-38*
C[C@H](CO)N1C[C@H](C)[C@@H](CN(C)Cc2ccc(C(=O)O)cc2)OCc2cnnn2CCCC1=O	7
OC[C@@H]1[C@H](c2ccc(C#Cc3ccccc3F)cc2)[C@H]2CN(CC3CCOCC3)CCCCN12	-21*
CCS(=O)(=O)Nc1ccc2c(c1)C(=O)N(C)C[C@H](OC)[C@H](C)CN(C(=O)CN(C)C)[C@H](C)CO2	5
O=C(c1ccncc1)N1C[C@@H]2N[C@H](C1)C2c1ccc(/C=C/c2ccccc2)cc1 (some centres undefined)	2
SMILES	DUX4 inh
CCCNC(=O)N1C[C@H](O)COC[C@H]2O[C@@H](CC(=O)NCc3ccc(Cl)c(Cl)c3)CC[C@@H]21	2
CO[C@@H]1CC[C@H]2CCOc3ccc(C#N)cc3C(=O)N(C)C[C@@H](C)C(=O)N(C)C[C@H]1O2	-3
COc1ccc(S(=O)(=O)N2CCCCN3[C@H](CO)[C@@H](c4ccc(C#CC(C)C)cc4)[C@@H]3C2)cc1	1
CC(C)CC#Cc1ccc([C@H]2[C@@H](CO)N3CCCCN(S(=O)(=O)c4ccc(F)cc4)C[C@@H]23)cc1	-34*
COc1cccc(C#Cc2ccc3c(c2)[C@H]2[C@H](CCN2C(=O)c2ccc(F)cc2)[C@H](CO)N3)c1	-9
O=S(=O)(c1ccccc1F)N1[C@@H]2CNC[C@H]1C2c1ccc(-c2ccncc2)cc1 (some centres undefined)	-2
N#Cc1ccc(-c2ccc(C3[C@@H]4CN(C(=O)C5CCCCC5)C[C@H]3N4)cc2)cc1 (some centres undefined)	-52*!
COc1ccc2c3c(n(C)c2c1)[C@@H](CO)N(CC1CC1)CC31CN(C(=O)c2ccccc2)C1	-32*
C/C=C/c1ccc(C2[C@@H]3CN(C(=O)Cc4ccncc4)C[C@H]2N3)cc1 (some centres undefined)	7
CS(=O)(=O)N1CCCCN2[C@H](CO)[C@@H](c3ccc(-c4cccc(C#N)c4)cc3)[C@H]2C1	3
COCC(=O)N1CC2(C1)[C@H](c1ccc(-c3cccc(F)c3)cc1)[C@H](CO)N2C(=O)COC	3
COCC(=O)N1[C@@H]2c3ccc(C4=CCCC4)c(=O)n3C[C@@H]2[C@@H](CO)[C@@H]1C(=O)N1CCCCC1	-6
COc1ccc2c3c(n(C)c2c1)[C@H](CO)N(CC1CC1)CC31CN(C(=O)Nc2ccc(F)cc2F)C1	-5
O=C(Cc1cccnc1)N1CC2(C1)[C@H](c1ccccc1)[C@H](CO)N2C(=O)C1CCC1	1
